Test results as given in the supplement of paper PMC7366291.
Where a name gives a salt, the structure may show the parent alone. ± gives the standard deviation or the standard deviation of the averaged measurements.

How the values were obtained:
Conditions in all cases: 25 µM; exposure: 24-48 hpf
[1] = tested on: Danio rerio Tg(wt1b:EGFP) embryo, pronephros; assay: glomerular separation, fold change vs DMSO control; higher = glomeruli further apart (abnormal)
Summary of the method: (§1)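 Dechorionated Tg(wt1b:EGFP) zebrafish embryos were exposed to 25 μM compound in 0.5% DMSO, HEPES-buffered E3 with 0.003% PTU, from 24 to 48 hpf at 28.5°C. Pronephroi were imaged dorsally in agarose-filled 96-well plates (470 nm, 10 z-slices). On maximum projections, 16 reference points were set manually in Fiji and a macro computed distances and angles. Values more than 2 SD from the feature mean were excluded. Each feature is a fold change relative to the mean of same-day DMSO controls.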

[2] = tested on: Danio rerio Tg(wt1b:EGFP) embryo, pronephros; assay: glomerular width (mean of left and right), fold change vs DMSO control; higher = wider glomerulus
Summary of the method: as §1

[3] = tested on: Danio rerio Tg(wt1b:EGFP) embryo, pronephros; assay: fraction of imaged embryos annotated as normal kidney; higher = less nephrotoxic; extreme values may be limits of the assay
Summary of the method: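 Dechorionated Tg(wt1b:EGFP) zebrafish embryos were exposed in 12-well plates to 25 μM compound in 0.5% DMSO, 5 mM HEPES-buffered E3 with 0.003% PTU, from 24 to 48 hpf at 28.5°C. Tricaine-anaesthetised larvae were oriented dorsally in agarose-filled 96-well plates, and pronephroi were imaged by widefield fluorescence (470 nm, 10 z-slices). Each embryo was manually annotated from maximum projections. The read-out is the fraction of embryos per treatment assigned to the normal-kidney category.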

[4] = tested on: Danio rerio Tg(wt1b:EGFP) embryo, pronephros; assay: pronephric angle neck segment to proximal convoluted tubule (mean of left and right), fold change vs DMSO control; higher = larger pronephric angle
Summary of the method: as §1

| Compound | glomerular separation [1] | glomerular width [2] | fraction of imaged embryos annotated as normal kidney [3] | pronephric angle neck segment [4] |
| --- | --- | --- | --- | --- |
| Clc1ccc(CO/N=C(\Cn2ccnc2)c2ccc(Cl)cc2Cl)c(Cl)c1 [Oxiconazole Nitrate] | 3.51 ± 1.1 | 0.623 ± 0.014 | 0 | 1.26 ± 0.03 |
| C[C@@H]1C[C@H]2[C@@H]3CCC4=CC(=O)C=C[C@]4(C)[C@@]3(Cl)[C@@H](O)C[C@]2(C)[C@@]1(OC(=O)c1ccco1)C(=O)CCl [Mometasone furoate] | 0.99 ± 0.37 | 1.26 ± 0.082 | 0.455 | 0.993 ± 0.085 |
| Nc1nc2c(ncn2COC(CO)CO)c(=O)[nH]1 [Ganciclovir] | 0.62 ± 0.26 | 1.009 ± 0.0021 | 0.917 | 0.998 ± 0.018 |
| CCn1cc(C(=O)O)c(=O)c2ccc(C)nc21 [Nalidixic acid sodium salt] | 1.31 ± 0.59 | 1.11 ± 0.025 | 0.25 | 1.19 ± 0.022 |
| N=C(N)NC(=O)Cc1c(Cl)cccc1Cl [Guanfacine hydrochloride] | 0.827 ± 0.15 | 1.08 ± 0.1 | 0.583 | 0.978 ± 0.025 |
| OCC(O)CN1CCN(c2ccccc2)CC1 (racemic) [Dropropizine (R,S)] | 0.917 ± 0.28 | 1.002 ± 0.0079 | 0.75 | 1.03 ± 0.038 |
| Cn1cnc2c1c(=O)[nH]c(=O)n2C [Theobromine] | 0.91 ± 0.41 | 0.947 ± 0.022 | 0.667 | 1.0118 ± 0.00063 |
| COc1ccc(C(=O)c2ccccc2)c(O)c1 [Oxybenzone] | 0.878 ± 0.34 | 1.09 ± 0.026 | 0.833 | 1.03 ± 0.02 |
| C[C@H](CCC(=O)O)[C@H]1CC[C@H]2[C@@H]3CC[C@@H]4C[C@H](O)CC[C@]4(C)[C@H]3CC[C@]12C [Lithocholic acid] | 1.26 ± 0.64 | 0.839 ± 0.085 | 0.364 | 0.929 ± 0.046 |
| CC1CS(=O)(=O)CCN1/N=C/c1ccc([N+](=O)[O-])o1 (centres undefined) [Nifurtimox] | 0.837 ± 0.36 | 0.986 ± 0.038 | 0.917 | 0.938 ± 0.045 |
| NC(=O)c1ccc[n+]([C@@H]2O[C@H](COP(=O)([O-])OP(=O)(O)OC[C@H]3O[C@@H](n4cnc5c(N)ncnc54)[C@H](O)[C@@H]3O)[C@@H](O)[C@H]2O)c1 [Nadide] | 0.955 ± 0.26 | 1.0386 ± 0.00057 | 0.75 | 0.9494 ± 0.0036 |
| Cc1ccc2c(c1)c1c3n2CCNC3CCC1 (centres undefined) [Pirlindole mesylate] | 0.876 ± 0.33 | 1.07 ± 0.036 | 0.833 | 0.95 ± 0.0043 |
| CNC(=C[N+](=O)[O-])NCCSCc1csc(CN(C)C)n1 [Nizatidine] | 0.966 ± 0.41 | 0.9023 ± 0.0037 | 0.917 | 1.01 ± 0.043 |
| Cc1c(C)c2c(c(C)c1O)CCC(C)(C(=O)O)O2 (centres undefined) [Trolox] | 0.733 ± 0.23 | 0.963 ± 0.058 | 0.833 | 1 ± 0.014 |
| CCN(CC)CC(=O)Nc1c(C)cccc1C [Lidocaine hydrochloride] | 0.686 ± 0.29 | 1.04 ± 0.015 | 1 | 0.9342 ± 0.0069 |
| CC[N+](C)(CC)CCC[n+]1c(-c2ccccc2)c2cc(N)ccc2c2ccc(N)cc21 [Propidium iodide] | 0.946 ± 0.41 | 1.16 ± 0.087 | 0.727 | 0.959 ± 0.036 |
| N=C(N)NCC1COC2(CCCCC2)O1 (centres undefined) [Guanadrel sulfate] | 0.935 ± 0.45 | 1.02 ± 0.071 | 0.75 | 0.992 ± 0.012 |
| CNCCC=C1c2ccccc2C=Cc2ccccc21 [Norcyclobenzaprine] | 1.12 ± 0.86 | 1.01 ± 0.051 | 0.833 | 0.94 ± 0.027 |
| CCOc1ccccc1OCC1CNCCO1 (centres undefined) [Viloxazine hydrochloride] | 1.35 ± 0.55 | 0.9002 ± 0.0018 | 0.833 | 1.04 ± 0.062 |
| CO[C@H]1/C=C/O[C@@]2(C)Oc3c(C)c(O)c4c(O)c(c(/C=N/N5CCN(C6CCCC6)CC5)c(O)c4c3C2=O)NC(=O)/C(C)=C\C=C\[C@H](C)[C@H](O)[C@@H](C)[C@@H](O)[C@@H](C)[C@H](OC(C)=O)[C@@H]1C [Rifapentine] | 0.895 ± 0.2 | 0.985 ± 0.066 | 0.909 | 1.1 ± 0.094 |
| CCCC(CCC)C(=O)O [Valproic acid] | 1.62 ± 0.94 | 0.725 ± 0.057 | 0.0833 | 1.11 ± 0.14 |

| Compound | glomerular separation [1] | glomerular width [2] | fraction of imaged embryos annotated as normal kidney [3] | pronephric angle neck segment [4] |
| --- | --- | --- | --- | --- |
| CCCCN(CCCC)CCCOC(=O)c1ccc(N)cc1 [Butacaine] | 0.928 ± 0.47 | 0.939 ± 0.05 | 0.917 | 0.9912 ± 0.0092 |
| CO[C@@]1(NC(=O)CSCC#N)C(=O)N2C(C(=O)O)=C(CSc3nnnn3C)CS[C@@H]21 [Cefmetazole sodium salt] | 0.79 ± 0.16 | 1.004 ± 0.0038 | 0.917 | 0.944 ± 0.042 |
| OC[C@H]1O[C@@H](Oc2ccc(O)cc2)[C@H](O)[C@@H](O)[C@@H]1O [Arbutin] | 0.869 ± 0.33 | 1.021 ± 0.0053 | 0.917 | 0.933 ± 0.018 |
| COc1cccc(N(C)C(=S)Oc2ccc3c(c2)CCCC3)n1 [Liranaftate] | 1.14 ± 0.62 | 1.025 ± 0.0045 | 0.667 | 1.06 ± 0.033 |
| COC(=O)C1=C(C)NC(C)=C(C(=O)OC)C1c1ccccc1[N+](=O)[O-] [Nifedipine] | 1.1 ± 0.54 | 1.05 ± 0.077 | 0 | 1.33 ± 0.09 |
| O=C(O)/C=C/c1ccc(Cn2ccnc2)cc1 [Ozagrel hydrochloride] | 1.04 ± 0.32 | 1.01 ± 0.032 | 0.833 | 0.98 ± 0.011 |
| C#CCN[C@@H]1CCc2ccccc21 [Rasagiline] | 1.13 ± 0.38 | 0.994 ± 0.012 | 0.667 | 0.972 ± 0.021 |
| CC[C@@H](CO)NCCN[C@@H](CC)CO [Ethambutol dihydrochloride] | 1.28 ± 0.4 | 0.965 ± 0.028 | 0.75 | 1.02 ± 0.076 |
| O=C(NCC1CCCCN1)c1cc(OCC(F)(F)F)ccc1OCC(F)(F)F (centres undefined) [Flecainide acetate] | 0.977 ± 0.32 | 1.03 ± 0.022 | 0.75 | 0.961 ± 0.023 |
| NNc1nncc2ccccc12 [Hydralazine hydrochloride] | 1.14 ± 0.53 | 1.04 ± 0.041 | 0.818 | 1.02 ± 0.039 |
| N=C(N)NS(=O)(=O)c1ccc(N)cc1 [Sulfaguanidine] | 1.04 ± 0.35 | 0.979 ± 0.034 | 0.833 | 1.02 ± 0.036 |
| O=C(Nc1cccc2c(=O)cc(-c3nnn[nH]3)oc12)c1ccc(OCCCCc2ccccc2)cc1 [Pranlukast] | 1.04 ± 0.37 | 1.01 ± 0.019 | 0.833 | 1.01 ± 0.041 |
| Cc1cc(C(=O)NNCc2ccccc2)no1 [Isocarboxazid] | 1.01 ± 0.72 | 1.21 ± 0.067 | 0.25 | 1.382 ± 0.0021 |
| CCN1CCN(c2cc3c(cc2F)c(=O)c(C(=O)O)cn3C2CC2)CC1 [Enrofloxacin] | 0.888 ± 0.34 | 1.07 ± 0.12 | 0.917 | 1.01 ± 0.037 |
| C=CCOC(Cn1ccnc1)c1ccc(Cl)cc1Cl (centres undefined) [Enilconazole] | 0.575 ± 0.22 | 1.12 ± 0.024 | 1 | 1.1 ± 0.062 |
| O=C1c2cccc(O)c2C(=O)c2c(O)cccc21 [1,8-Dihydroxyanthraquinone] | 1.16 ± 0.45 | 1 ± 0.04 | 0.917 | 1.03 ± 0.036 |
| CC(=O)N(CC(O)CN(C(C)=O)c1c(I)c(C(=O)NCC(O)CO)c(I)c(C(=O)NCC(O)CO)c1I)c1c(I)c(C(=O)NCC(O)CO)c(I)c(C(=O)NCC(O)CO)c1I (centres undefined) [Iodixanol] | 0.874 ± 0.28 | 1.043 ± 0.0099 | 0.917 | 1 ± 0.048 |
| NC(=O)c1cnccn1 [Pyrazinamide] | 0.862 ± 0.21 | 1.04 ± 0.034 | 0.667 | 0.9361 ± 0.0033 |
| OC(CCN1CCCCC1)(c1ccccc1)C1CC2C=CC1C2 (centres undefined) [Biperiden hydrochloride] | 1.06 ± 0.13 | 1.02 ± 0.047 | 0.917 | 1.01 ± 0.022 |
| NCCNCCNCCNCCN [Tetraethylenepentamine pentahydrochloride] | 0.956 ± 0.33 | 1.08 ± 0.041 | 0.75 | 1.02 ± 0.049 |
